The source of these data is PubChem BioAssay (NCATS).

Each structure is given as a SMILES string. Where “and” joins values, the source holds several entries; their conditions need not be identical. Equal entries are not always repeated. Inconclusive results are not listed. Calls of active or inactive are those of the source. Unless noted, the call rests on the fitted dose curve; in most records, active means well fitted curve in the direction sought with a large enough effect; inconclusive means small, poorly fitted or top-dose-only effect, or another doubt; inactive means no such curve, though single readings can be large; an effect the other way counts as inactive or inconclusive.

The nature of assay [1]: Cell Viability - LYMP2-026 (AID 989). Further: potency means the concentration at half of the fitted maximal effect; nearly all actives have a fitted effect of over 50% in size. In a few lines:
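qHTS cytotoxicity: 2500 cells/well, 5 hr 37 C, compound 24 hr 37 C, CellTiter-Glo 30 min RT, luminescence. Tetraoctylammonium bromide positive control. AC50 via standard Hill fit.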

The nature of assay [2]: Cell Viability - LYMP1-002 - Assay at 24 hr (AID 993). Further: potency means the concentration at half of the fitted maximal effect. The method in brief:
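CellTiter-Glo luminescence (intracellular ATP) after 24 h compound exposure, 37 C, in LYMP1-002 human lymphoblastoid cells; decreased ATP taken as cytotoxicity. AC50 from standard Hill fit of concentration-response curves.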

Assay [3] in a line: Cell Viability - LYMP1-002 - Assay at 40 hr (AID 994). Further: potency means the concentration at half of the fitted maximal effect; nearly all actives have a fitted effect of over 60% in size. In a few lines: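 qHTS cytotoxicity; 2500 cells/well, 5 hr 37 C settle, compound 40 hr 37 C. CellTiter-Glo, 30 min RT, luminescence (ATP). Concentration-response, Hill fit → AC50. Pos. ctrl tetraoctylammonium bromide.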
Assay [4] in a line: qHTS Assay for Lipid Storage Modulators (AID 1519; calls by dose curve; further: potency means the concentration at half of the fitted maximal effect; on activity change, negative = inhibition: on the % scale 0 is the no-effect control and ±100 the full control effect). The conditions noted are these: Drosophila S3 cells, BODIPY lipid droplet/cell ratio, laser cytometry, cells loaded with oleic acid. In a few lines:
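Cells seeded at 5,000 per well were treated with compounds over a concentration series and loaded with oleic acid (400 uM, as added). Lipid droplet fluorescence (488 nm excitation, 500-530 nm channel) was read by laser-scanning cytometry and normalized to 20 uM Triacsin C.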
A general note: Quantitative high-throughput screening tests each substance at several concentrations.

In assay [5] the target is Alpha-galactosidase A (Homo sapiens) (UniProt P06280). In words: Counterscreen for Glucocerebrosidase Inhibitors: qHTS Assay for Human alpha-Galactosidase at pH 4.5 (AID 992). Further: 0% is about no effect. In a few lines:
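Fluorogenic 4-MU alpha-D-galactoside (80 uM) hydrolysis, 2 nM enzyme, pH 4.5 citrate buffer + 0.005% Tween-20; 20 min RT; NaOH/glycine pH 10 stop; Ex365/Em440. Compounds titrated 0.7 nM–77 uM; Hill-equation AC50.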
In general terms: The purpose of a counterscreen is to sort out artefacts and off-target activity.

Assay [6] concerns the target alpha-glucosidase (Oryza sativa, rice) (UniProt Q653V4). Kind of assay: Counterscreen for Glucocerebrosidase Inhibitors: qHTS Assay for Rice alpha-Glucosidase at pH 5.0 (AID 997).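 Further: 0% = full activity with enzyme and -100% = basal without enzyme.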 In a few lines: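 Endpoint fluorogenic assay at pH 5.0: compounds (0.7 nM to 77 uM) titrated against 4 nM rice enzyme and 400 uM 4-MU-alpha-glucoside for 20 min at room temperature; NaOH/glycine stop, read ex 365/em 440 nm, Hill-fitted AC50.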

In assay [7] the target is Alpha-galactosidase (Coffea arabica) (UniProt Q42656). In words: Counterscreen for Glucocerebrosidase Inhibitors: qHTS Assay for Coffee Bean alpha-Galactosidase at pH 5.9 (AID 998).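 Further: plate controls were uninhibited enzyme for no effect and no-enzyme basal signal for full effect.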 The method in brief:
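In 50 mM citric acid pH 5.9 with 0.005% Tween-20, coffee bean enzyme hydrolyses 80 uM 4-MU alpha-D-galactopyranoside over 20 min at RT. Activity is normalized to controls; AC50 comes from Hill-modelled concentration-response data.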

Assay [8] is described as follows: qHTS for differential inhibitors of proliferation of Plasmodium falciparum line GB4 (AID 1816).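 Further: potency means the concentration at half of the fitted maximal effect; parasite growth measured after 72 h incubation.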 Conditions: Potency: Plasmodium falciparum GB4 proliferation inhibition.
Assay [9] can be described thus: qHTS for differential inhibitors of proliferation of Plasmodium falciparum line 3D7 (AID 1876). Further: potency means the concentration at half of the fitted maximal effect.
Assay [10] is described as follows: qHTS for differential inhibitors of proliferation of Plasmodium falciparum line D10 (AID 1877).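 Further: parasites grown with compound for 72 h before DNA staining.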 Further: potency means the concentration at half of the fitted maximal effect.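 On activity change, negative = inhibition: plate controls were vehicle wells for no effect and reference inhibitor wells for full effect.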
Assay [11] can be described thus: qHTS for differential inhibitors of proliferation of Plasmodium falciparum line W2 (AID 1883).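 Further: potency means the concentration at half of the fitted maximal effect; parasites grown with compound for 72 h before lysis and staining.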 Conditions: Potency: Plasmodium falciparum W2 proliferation inhibition.
Assay [12] can be described thus: qHTS for differential inhibitors of proliferation of Plasmodium falciparum line HB3 (AID 1886).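 Further: parasites grown with compound for 72 h before SYBR Green readout.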 Further: potency means the concentration at half of the fitted maximal effect.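 On activity change, negative = inhibition: plate controls were vehicle for no effect and reference inhibitor for full effect.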 The conditions noted are these: Potency: Plasmodium falciparum HB3 proliferation inhibition.
Assay [13] has as its target Ferritin light chain (Equus caballus) (UniProt P02791). In words: qHTS Validation Assay for Identification of Novel General Anesthetics (AID 2323). Further: on the % scale 0 is the no-effect control and ±100 the full control effect. The method in brief: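 Fluorescence at 535 nm (excitation 380 nm) reported loss of 1-AMA binding to horse-spleen apoferritin (10 uM) in PBS with 50% saturated 1-aminoanthracene, after 10 min room-temperature incubation with compound; values from Hill fits of normalized response.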

A short description of assay [14]: qHTS for differential inhibitors of proliferation of Plasmodium falciparum line 7G8 (AID 1815).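 Further: parasite growth measured after three days of incubation.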 Further: potency means the concentration at half of the fitted maximal effect.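 On activity change, negative = inhibition: plate controls were vehicle wells for no effect and reference inhibitor wells for full effect.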
Assay [15] can be described thus: Validation of Assay for Modulators of Lamin A Splicing (AID 1459; active means well fitted curve in the direction sought with a large enough effect in the signal ratio; the % refers to the signal ratio;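 further: cells exposed to compound for two days before reading; 0% is about no effect; ratio rise marks activators and ratio drop marks inhibitors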). In a few lines:
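HeLa S3 lamin A-EGFP/DsRed2 stable clone, 600 cells/well, Opti-MEM 2% FBS; compounds by pin tool; 48 hrs, 37 °C/5% CO2; Acumen 488 nm scan, objects 10-100 um; GFP/RFP intensity ratio.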

Assay [16] addresses DNA repair nuclease/redox regulator APEX1 (Homo sapiens) (UniProt P27695). Kind of assay: qHTS Validation Assay for Inhibitors of the Human Apurinic/apyrimidinic Endonuclease 1 (APE1) (AID 1705;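 further: TAMRA fluorescence gain over two minutes as APE1 cuts a quenched THF abasic duplex; on the % scale 0 is the no-effect control and ±100 the full control effect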). The method in brief: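 qHTS, 1536-well. APE1 + cpd 15 min RT → 50 nM TAMRA/BHQ-2 THF-abasic dsDNA substrate → kinetic fluorescence, 3 reads/60 s; delta(read3−read1) = reaction progress. No-enzyme buffer = negative control.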

A short description of assay [17]: Counterscreen for APE1 Inhibitors: Fluorescent Dye Displacement Validation Assay (AID 1707).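 Further: plate controls were ThO with dsDNA and no compound for no effect and ThO without dsDNA for full effect.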 In a few lines:
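Endpoint fluorescence read at 480 nm excitation / 540 nm emission; DNA-binding compounds lower signal by displacing 250 nM Thiazole Orange from 50 nM dsDNA containing a tetrahydrofuran abasic site, Tris-HCl pH7.5 buffer with NaCl and MgCl2.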

Assay [18] is described as follows: qHTS for differential inhibitors of proliferation of Plasmodium falciparum line Dd2 (AID 1882).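 Further: compound exposure of 72 h on infected erythrocytes; plate controls were DMSO vehicle for no effect and 0.29 µM artemisinin for full effect; nearly all actives have a fitted effect of over 65% in size.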 The conditions noted are these: Potency: Plasmodium falciparum Dd2 proliferation inhibition. In a few lines:
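RBC culture, 0.3% parasitemia / 2.5% Hct final; cpd added by pin tool in DMSO; 72 h, 37 C, 5% CO2; lysis buffer + SYBR Green I, o/n RT dark; FI 485/535; norm. to artemisinin 0.29 uM and DMSO.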

Where [19] appears, read: measured here: cell count channel max response.
Where [20] appears, read: measured here: lipid channel max response.

Sequence of Alpha-galactosidase (Coffea arabica) (Q42656 whole entry, looked up): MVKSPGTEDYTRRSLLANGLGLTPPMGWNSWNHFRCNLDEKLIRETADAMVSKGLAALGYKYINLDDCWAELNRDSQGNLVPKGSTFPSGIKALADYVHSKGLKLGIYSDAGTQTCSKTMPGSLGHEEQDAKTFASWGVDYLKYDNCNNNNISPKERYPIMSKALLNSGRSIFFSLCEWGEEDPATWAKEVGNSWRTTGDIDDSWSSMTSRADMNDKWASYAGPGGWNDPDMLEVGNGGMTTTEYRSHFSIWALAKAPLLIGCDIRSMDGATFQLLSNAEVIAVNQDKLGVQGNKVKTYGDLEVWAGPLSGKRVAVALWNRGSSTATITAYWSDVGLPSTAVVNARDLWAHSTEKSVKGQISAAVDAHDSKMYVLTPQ
Sequence of Alpha-galactosidase A (Homo sapiens) (P06280 whole entry, looked up): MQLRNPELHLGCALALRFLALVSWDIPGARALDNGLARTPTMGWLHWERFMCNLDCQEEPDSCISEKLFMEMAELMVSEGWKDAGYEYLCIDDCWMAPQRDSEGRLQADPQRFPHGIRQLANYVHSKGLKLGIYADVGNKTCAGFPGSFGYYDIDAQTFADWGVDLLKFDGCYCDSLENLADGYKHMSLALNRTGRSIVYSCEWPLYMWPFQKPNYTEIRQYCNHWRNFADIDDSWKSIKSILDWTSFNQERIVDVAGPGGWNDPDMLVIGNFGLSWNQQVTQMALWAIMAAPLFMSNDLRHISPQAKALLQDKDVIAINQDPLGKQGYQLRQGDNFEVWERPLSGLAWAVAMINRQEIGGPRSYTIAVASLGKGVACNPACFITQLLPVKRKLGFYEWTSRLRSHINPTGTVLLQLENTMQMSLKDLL
Sequence of Ferritin light chain (Equus caballus) (P02791 2-175 limits assumed): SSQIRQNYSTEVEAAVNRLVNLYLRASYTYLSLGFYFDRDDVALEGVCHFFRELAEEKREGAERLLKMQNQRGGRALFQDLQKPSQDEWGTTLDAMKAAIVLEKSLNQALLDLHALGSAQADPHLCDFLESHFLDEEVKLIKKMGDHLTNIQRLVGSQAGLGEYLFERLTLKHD
Sequence of DNA repair nuclease/redox regulator APEX1 (Homo sapiens) (P27695 whole entry, looked up): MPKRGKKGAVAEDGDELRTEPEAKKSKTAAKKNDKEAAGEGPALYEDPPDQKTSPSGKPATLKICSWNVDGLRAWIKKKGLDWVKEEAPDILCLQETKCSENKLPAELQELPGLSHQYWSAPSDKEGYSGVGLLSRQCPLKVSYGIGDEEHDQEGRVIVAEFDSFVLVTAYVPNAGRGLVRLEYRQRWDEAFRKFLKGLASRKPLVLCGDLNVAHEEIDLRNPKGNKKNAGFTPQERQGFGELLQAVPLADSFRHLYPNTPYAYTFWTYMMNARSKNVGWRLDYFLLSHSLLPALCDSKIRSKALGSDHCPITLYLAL

Take `CC[n+]1c(-c2ccccc2)c2cc(N)ccc2c2ccc(N)cc21`: the results for the Potency in assay [1], in assay [2] and in assay [3] were 15.8 µM (active), 31.6 µM (active) and 31.6 µM (active), respectively. The activity change, negative = inhibition in [4] (at 57.5 µM (top of the series)) was 1.12% (inactive). In addition, the values for the max response in assay [4] (setting [19]) and in assay [4] (setting [20]) were 2.87% and 6.23%, respectively.

On to `CCCCCCCCCCCCCCCC[n+]1ccccc1`, for which, in assay [4], the Potency is 10 µM (active). The figures for the max response in assay [4] (setting [19]) and in [4] (setting [20]) were -21.8% and -114%, respectively.

`Clc1ccc(CSC(Cn2ccnc2)c2ccc(Cl)cc2Cl)cc1` (configuration not stated): the activity change, negative = inhibition in [4] (at 57.5 µM (top of the series)) was 11.1% (inactive). Besides, the max response in assay [4] (setting [19]) was -1.1%; in assay [4] (setting [20]), 12.4%.

As for `Cc1ccc(N=CN(C)C=Nc2ccc(C)cc2C)c(C)c1`, the activity change, negative = inhibition in [4] (at 57.5 µM (top of the series)) was 14.3% (inactive). The max response was determined as 10.9% in assay [4] (setting [19]) and 26.2% in assay [4] (setting [20]).

In the case of `CN1[C@@H]2CC[C@H]1CC(OC(=O)c1cc(Cl)cc(Cl)c1)C2` (some centres not stated), the result in assay [5] and in [6] was inactive. In addition, in assay [4] (at 57.5 µM (top of the series)), the activity change, negative = inhibition was 4.19% (inactive). In addition, the max response stood at 20.8% in assay [4] (setting [19]) and 27.7% in assay [4] (setting [20]).

In the case of `Clc1ccc(C(OCCN2CCCCC2)c2ccccc2)cc1` (configuration not stated), the activity change, negative = inhibition in [4] (at 57.5 µM (top of the series)) is 10.4% (inactive). Moreover, the figures for the max response in assay [4] (setting [19]) and in assay [4] (setting [20]) were 15.5% and 25.9%, respectively.

Turning to `NC(N)=NC(=O)c1nc(Cl)c(N)nc1N`, the result in [7] and in assay [13] was inactive. For the same compound, the activity change, negative = inhibition in assay [4] (at 25.7 µM (top of the series)) is -0.295% (inactive); in assay [4] (at 57.5 µM (top of the series)), -0.935% (inactive) and 5.62% (inactive). Further, the max response is 12.3% and 6.32% and 9.51% in assay [4] (setting [19]); 15.3% and 5.93% and 17.9% in [4] (setting [20]). Further, the Potency is 12.6 µM (active) in assay [8]; 11.2 µM (active) in [9]; 8.91 µM (active) in [10]; 8.91 µM (active) in assay [11]; 10 µM (active) in assay [12].

For the compound `O=C(NC(=O)c1c(F)cccc1F)Nc1cc(Cl)c(OC(F)(F)C(F)C(F)(F)F)cc1Cl` (configuration not stated), in assay [4] (at 57.5 µM (top of the series)), the activity change, negative = inhibition is -23.4% (inactive). In addition, the results for the max response in assay [4] (setting [19]) and in [4] (setting [20]) were 4.92% and -17.8%, respectively.

As to `CNC(=O)Oc1ccc2c(c1)[C@]1(C)CCN(C)[C@@H]1N2C`, the activity change, negative = inhibition in assay [4] (at 57.5 µM (top of the series)) is 0.848% (inactive). Besides, the max response in assay [4] (setting [19]) is -15.1%; in [4] (setting [20]) it was -15.5%. In addition, the Potency in assay [14] was 5.01 µM (active); in [8], 3.98 µM (active); in assay [9] it was 4.47 µM (active); in assay [10], 4.47 µM (active); in assay [11], 7.08 µM (active); in [12], 5.01 µM (active).

Consider `COc1ccc(CN2CCNCC2)c(OC)c1OC`, for which, in [4] (at 25.7 µM (top of the series)), the activity change, negative = inhibition was -1.99% (inactive). Further, the max response in assay [4] (setting [19]) is -6.25%; in assay [4] (setting [20]), -8.59%.

With `O=C1CC2(CCCC2)CC(=O)N1CCCCN1CCN(c2ncccn2)CC1`, in assay [7], the result was inactive. Moreover, the activity change, negative = inhibition in assay [4] (at 25.7 µM (top of the series)) is 0.205% (inactive); in assay [4] (at 57.5 µM (top of the series)), -2.21% (inactive). Also, the max response was -26.7% and -71.1% in assay [4] (setting [19]); -24.8% and -67.1% in [4] (setting [20]). In addition, the Potency in [14] and in [11] was 10 µM (active) throughout.

Regarding `CCCCCCCCC(=O)NCc1ccc(O)c(OC)c1`, the outcome in assay [5], in [6], in assay [7], in assay [15], in assay [16] and in assay [17] was inactive. Also, in [4] (at 57.5 µM (top of the series)), the activity change, negative = inhibition is -0.202% (inactive) and 0.982% (inactive). Further, the max response in assay [4] (setting [19]) was 1.44% and 21.8%; in assay [4] (setting [20]), 3.12% and 22.1%. Moreover, the Potency entry in [14], in [10], in assay [18] and in assay [12] was “inactive” in each case.

Consider `CCNc1nc(Cl)nc(NCC)n1`, for which the activity change, negative = inhibition in [4] (at 57.5 µM (top of the series)) was 6.1% (inactive). The figures for the max response in assay [4] (setting [19]) and in assay [4] (setting [20]) were 11.4% and 16.8%, respectively.
